The record followed here is paper PMC7819943, “Rice protein-binding microarrays: a tool to detect cis-acting elements near promoter regions in rice”.

In all, about 68,000 sequences were measured (“fluorescence intensity (a.u.)”: median about 9,100, highest 2% from about 16,000 on). What follows is part of a selection rich in the highest values, with near analogues and random picks from the rest.

Sequence of OsWRKY34 (Q0JBA9 entry or part of it): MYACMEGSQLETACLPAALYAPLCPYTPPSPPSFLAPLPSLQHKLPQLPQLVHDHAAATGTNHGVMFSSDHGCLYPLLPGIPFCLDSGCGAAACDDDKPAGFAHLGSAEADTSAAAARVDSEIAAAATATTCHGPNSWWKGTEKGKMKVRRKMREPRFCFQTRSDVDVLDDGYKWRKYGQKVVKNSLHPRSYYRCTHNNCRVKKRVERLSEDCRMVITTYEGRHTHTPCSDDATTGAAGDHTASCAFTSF

For this assay, the target named is OsWRKY34 (Oryza sativa, UniProt Q0JBA9 1-250). In words: protein-binding microarray (RPBM); PBS, 2% BSA, 51.3 ng/ul salmon testes DNA, 50 uM zinc acetate, 200 nM TF, 25 C, 1 h; high values mean tight binding. The settings on record: protein: recombinant; tags: N-terminal polyhistidine and DsRed monomer fusion (pET32a); label: CyDye5-dUTP incorporated in the synthesized complementary strand; 3' TTTTT single-stranded linker to array surface; dsDNA, one strand shown. A digest of the protocol:
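Binding signal is defined as the fluorescence intensity of each feature in arbitrary units, read on an Axon 4000B scanner. Transcription factors with N-terminal polyhistidine and DsRed fusions came from E. coli BL21-CodonPlus and were purified on Ni–NTA. They were incubated at 200 nM for 1 h at 25 °C on a custom Agilent array that had been made double-stranded with Cy5-dUTP, with 50 µM zinc acetate present, and the array was washed.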
“ACTTGTTTTACGTTCGGCTAATTAGCTGTTTGACCGTTTCCGGAGTCACCTAGTGCAG”: the binding signal is 15300 fluorescence intensity (a.u.).
Turning to “GGTGGGCGGAGTGGGAGGGGAGGCATCGGCGCCTCGGTGGCGGAGTCACCTAGTGCAG”, the binding signal is 16800 fluorescence intensity (a.u.).
The figure for “TTTTTGTGTGTGTGCTGTGTTCTTGGGTTTCTTGGCAATGCGGAGTCACCTAGTGCAG” is 8650 fluorescence intensity (a.u.).
As for “TGGTGGTGGTTGTGGTTGGGTTGGTGTCTGTCTTTTGTACCGGAGTCACCTAGTGCAG”, the figure is 16300 fluorescence intensity (a.u.); as for “ATCCTAAAATGTTTGACACCATTGACTTTTTTAAAAATGTCGGAGTCACCTAGTGCAG”, 8790 fluorescence intensity (a.u.).
As for “GCGTGTGTTGTGAGATGTATTATGTTGTGCTTTGTATTTTCGGAGTCACCTAGTGCAG”, the figure is 14900 fluorescence intensity (a.u.).
For “CTCTCTTTCTCTTCCATTTCTTGAAACTTGTATGGAGGTTCGGAGTCACCTAGTGCAG”, the binding signal is 9410 fluorescence intensity (a.u.).
As for “CTTGGTTTCTTGTTGTGCAACTCTCGTCGTCTCGTTCATCCGGAGTCACCTAGTGCAG”, the figure is 11500 fluorescence intensity (a.u.); as for “AAAAACTGGGCCAGCTTTTTGTTTTTTTTACCACCCACAGCGGAGTCACCTAGTGCAG”, 9010 fluorescence intensity (a.u.); as for “GAATCATGTGCTATCTCGTTAATTATCTGCTCTTTTAGCTCGGAGTCACCTAGTGCAG”, 9000 fluorescence intensity (a.u.).
The figure for “CTTATCTCATTTTATCTCGGTTTTTGTTAACTTGTTTTTTCGGAGTCACCTAGTGCAG” is 18200 fluorescence intensity (a.u.).
On to “GGAGGGGACGACGATGGTGGGGTGGGTGGTGTCCGGGGTGCGGAGTCACCTAGTGCAG”, for which the binding signal was 19100 fluorescence intensity (a.u.).
The figure for “CGGTGGGGAGGCCGGGAGGGAGGAGGAGAGAAGAGGAGTGCGGAGTCACCTAGTGCAG” is 9450 fluorescence intensity (a.u.); for “TCCTTTTTTTTGGGTGCTTTTCTTTTGTATAGCACTGTACCGGAGTCACCTAGTGCAG” it is 65500 fluorescence intensity (a.u.).
The figure for “TTGAAGTTTTTGGCAGGGGTTAGTTTCGAAATAAGTTTTCCGGAGTCACCTAGTGCAG” is 8480 fluorescence intensity (a.u.); for “CATTGTTCCTCACAGGATCAGGGGTGGAGAGTGAAGAGAGCGGAGTCACCTAGTGCAG” it is 8070 fluorescence intensity (a.u.).
The figure for “ACTCCCTCCGTATTTTAATATATGACGCCGTTGACTTATTCGGAGTCACCTAGTGCAG” is 13800 fluorescence intensity (a.u.).
“ACGACGACGACGACGACGCAACCCCGCGGCGCGCGCCGGCCGGAGTCACCTAGTGCAG”: the binding signal is 8430 fluorescence intensity (a.u.).
The figure for “CATTTCTTATTTTGTTTTTGGGCTTTGATGTTTGGTTTCTCGGAGTCACCTAGTGCAG” is 8740 fluorescence intensity (a.u.); for “GCTGTTATTGGTTGCTCCTCGCGGTCTCCTTTTTTGGTGACGGAGTCACCTAGTGCAG” it is 10800 fluorescence intensity (a.u.).
As to “GCGCTACTTCGCTCGACCACCCGCCCGCCTTCCACTGCCACGGAGTCACCTAGTGCAG”, the binding signal is 8550 fluorescence intensity (a.u.).
As for “CTCACGCGCTGCACCGCCGATACCCCACCCGCTGCTAGTTCGGAGTCACCTAGTGCAG”, the figure is 8670 fluorescence intensity (a.u.); as for “CCCATCAACCGCCAAAGACTTCCCGCGCGCGTCTACATATCGGAGTCACCTAGTGCAG”, 8450 fluorescence intensity (a.u.); as for “GAGGGGTTTCATTGTTATTTTTGGGTAATCCAAATTTACACGGAGTCACCTAGTGCAG”, 16300 fluorescence intensity (a.u.).
In the case of “TTGGTCAAAGTCAAACTGCTTTAAGTTTGACCAAGTTTGTCGGAGTCACCTAGTGCAG”, the binding signal is 21500 fluorescence intensity (a.u.).
As for “TCCCTAAAATTTTTCACCCTTTCACATTAAACGTTTAACACGGAGTCACCTAGTGCAG”, the figure is 11400 fluorescence intensity (a.u.); as for “AGGTTCTATGACAGTATTGCACCCGGTTTTGTCAGCTGACCGGAGTCACCTAGTGCAG”, 8600 fluorescence intensity (a.u.); as for “TTTCTCACTGTTATATTGTCTAATATCATCTTTCTCTTTTCGGAGTCACCTAGTGCAG”, 9880 fluorescence intensity (a.u.).
As for “TTTTTAGGGTGTGGGTATTAGTTGGAAAATACAATAAATGCGGAGTCACCTAGTGCAG”, the figure is 9530 fluorescence intensity (a.u.); as for “GCCTCCATCCACCTCGCCCATCCCTACACTCTACTACTCCCGGAGTCACCTAGTGCAG”, 8670 fluorescence intensity (a.u.); as for “GAGGAGAGAGAGAGAGAGTGGTGGTGGTGGTGGTGAGATGCGGAGTCACCTAGTGCAG”, 8460 fluorescence intensity (a.u.).
Turning to “CTCCCTGAGTCTAGTCCCGATCCCCACCGTTGACCGAAGTCGGAGTCACCTAGTGCAG”, the binding signal is 19900 fluorescence intensity (a.u.).
As for “GCGGATTTCCTTTCTAAACGTGCCAACGATGTGTTCTTGTCGGAGTCACCTAGTGCAG”, the figure is 8250 fluorescence intensity (a.u.).
In the case of “CCTTGGCAGTGGGGCGGAGGGGCGGTGTCGGTGCTGGCGGCGGAGTCACCTAGTGCAG”, the binding signal is 13800 fluorescence intensity (a.u.).
The figure for “CGAATGGTCAAACATGTAGAAAAAAGTCAACGGTGTCATCCGGAGTCACCTAGTGCAG” is 16900 fluorescence intensity (a.u.); for “ATACTGAGAAAGTGCCAAGTTTTTGTCTGCTTCATGTAACCGGAGTCACCTAGTGCAG” it is 8110 fluorescence intensity (a.u.).
As for “ACAGCCTATATACACTACTCACTCCGTCTCAGAATATAAGCGGAGTCACCTAGTGCAG”, the figure is 8900 fluorescence intensity (a.u.); as for “TAGATAGGGGATGTATAGGACAAGAGAGAACACATGCATTCGGAGTCACCTAGTGCAG”, 8690 fluorescence intensity (a.u.); as for “TCCTTGGGCTTTTTTTCTTGTTCGGGGTTGAGAGGCAATGCGGAGTCACCTAGTGCAG”, 18700 fluorescence intensity (a.u.).
In the case of “GGAGGCCTAGGTGGTGGTGGTGGTCTTGGTGGAGGAGGGGCGGAGTCACCTAGTGCAG”, the binding signal is 28600 fluorescence intensity (a.u.).
With “CTCGTTTGATCTCTCAGTTGGGAGCATTATTTCTGCGCATCGGAGTCACCTAGTGCAG”, the binding signal was 10800 fluorescence intensity (a.u.).
As for “TTTTTTCTCACATGTTTGACCATTCGTCTTATTCAAAAAACGGAGTCACCTAGTGCAG”, the figure is 8550 fluorescence intensity (a.u.); as for “ATTCCTTGTTGGTAACTGTACCCAGGGGCGGGTCCAACGTCGGAGTCACCTAGTGCAG”, 8270 fluorescence intensity (a.u.).
Turning to “TTTTGAGTGCTTTTATTTCTTTATTTCTTTATTTCTTTATCGGAGTCACCTAGTGCAG”, the binding signal was 9320 fluorescence intensity (a.u.).
As for “GAGGACGAAGTGGAGGCGGAGGGCAGGTGGGGAGGAGAGCCGGAGTCACCTAGTGCAG”, the figure is 8660 fluorescence intensity (a.u.); as for “AGGAGGCGGGGCGGGGCGGCGGCGGCGGCGGCGGCGCCCGCGGAGTCACCTAGTGCAG”, 11500 fluorescence intensity (a.u.).
Take “GGGCGACAAGCACGCGTATACCCATCTATCATCCCGCTCCCGGAGTCACCTAGTGCAG”: the binding signal was 8390 fluorescence intensity (a.u.).
